Reference: PubChem BioAssay (NCI)
About 83,000 compounds went through this panel and 20% of them were active in at least one assay; those are over-represented in the sample as a whole.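 Treatment: one concentration, 48 hours, 96-well format. Scoring: percent growth, with anything below 10 considered active.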 Unmarked numbers belong to inactive results. Calls of active or inactive are those of the source.

Key:
Experiment in all cases: NCI-60 one-dose screen, 48 h (100 = growth as untreated, 0 = no growth, -100 = all killed)
Details in all cases: 10 µM unless noted
DU-145 prostate = test system: DU-145 prostate
K-562 leukemia = test system: K-562 leukemia
MALME-3M melanoma = test system: MALME-3M melanoma
MDA-MB-231 breast = test system: MDA-MB-231 breast
RXF 393 renal = test system: RXF 393 renal
SF-268 CNS = test system: SF-268 CNS
SF-295 CNS = test system: SF-295 CNS
SF-539 CNS = test system: SF-539 CNS
UACC-257 melanoma = test system: UACC-257 melanoma
M14 melanoma = test system: M14 melanoma
HCT-15 colon = test system: HCT-15 colon
HT29 colon = test system: HT29 colon
SNB-75 CNS = test system: SNB-75 CNS
SNB-19 CNS = test system: SNB-19 CNS
U251 CNS = test system: U251 CNS
PC-3 prostate = test system: PC-3 prostate
SK-MEL-5 melanoma = test system: SK-MEL-5 melanoma
UACC-62 melanoma = test system: UACC-62 melanoma
LOX IMVI melanoma = test system: LOX IMVI melanoma
SK-MEL-28 melanoma = test system: SK-MEL-28 melanoma

Compound	growth (DU-145 prostate)	growth (K-562 leukemia)	growth (MALME-3M melanoma)	growth (MDA-MB-231 breast)	growth (RXF 393 renal)	growth (SF-268 CNS)	growth (SF-295 CNS)	growth (SF-539 CNS)	growth (UACC-257 melanoma)	growth (M14 melanoma)	growth (HCT-15 colon)	growth (HT29 colon)	growth (SNB-75 CNS)	growth (SNB-19 CNS)	growth (U251 CNS)	growth (PC-3 prostate)	growth (SK-MEL-5 melanoma)	growth (UACC-62 melanoma)	growth (LOX IMVI melanoma)	growth (SK-MEL-28 melanoma)
N#Cc1ccc(N2Cc3cc(Cl)ccc3OC3=C2C(=O)N(Cc2ccccc2)C3=O)cc1	-75.7% (active)	-22.3% (active)	-64.4% (active)	-15.9% (active)	-79.8% (active)	-43.3% (active)	69.4%	-60.3% (active)	-56.1% (active)	-35.7% (active)	-44.9% (active)	-47.3% (active)	29.9%	69.1%	-31.7% (active)	21.9%	-31.5% (active)	-35.5% (active)	-91.6% (active)	-44.4% (active)
COc1cc2c(cc1OC)C(Sc1ccc(Cl)cc1)c1c(nc(N)c(C#N)c1N)O2 (stereo not given)	5.73% (active)	0.964% (active)	-28.6% (active)	-20.1% (active)	-65.4% (active)	35.7%	43.8%	-21.9% (active)	22.5%	-21.2% (active)	-66.2% (active)	-61.9% (active)	-17.4% (active)	22.1%	-62.5% (active)	5.11% (active)	12.5%	-23.8% (active)	-88.9% (active)	-3.09% (active)
N#Cc1c(-c2ccc(F)cc2)c(C#N)c2c(C#N)c(N)nn2c1N	89.8%	106%	110%	102%	84.4%	93.3%	101%	90.8%	110%	105%	106%	98.7%	87.8%	108%	94.7%	77.4%	96.8%	105%	89.9%	111%
CN1CCN(/C=C2\CC(C(=O)NCc3ccc(Cl)cc3Cl)NC2=O)CC1 (stereo not given)	108%	95.7%	98.6%	104%	103%	97.9%	110%	102%	93.2%	110%	108%	99%	106%	100%	100%	90.9%	95.8%	96.6%	100%	110%
N#Cc1ccc(N2Cc3cc(Cl)ccc3OC3=C2C(=O)N(Cc2ccc(F)cc2)C3=O)cc1	-91.8% (active)	-21.6% (active)	-72.3% (active)	-0.424% (active)	-56.8% (active)	-58.4% (active)	66.6%	-65.7% (active)	-64% (active)	-68.4% (active)	-54.9% (active)	-59.1% (active)	-3.4% (active)	57.8%	-61.1% (active)	11.8%	-33.1% (active)	-41.1% (active)	-93% (active)	-64.1% (active)
Cc1c(Cl)cccc1NC(=O)c1sc2nc3c(cc2c1N)CN(Cc1ccccc1)CC3	30.5%	10%	49.5%	86.3%	68.8%	42.3%	21.8%	39.3%	63.6%	26.8%	33.6%	8.14% (active)	41.9%	38.4%	31.9%	43.1%	49.1%	40.2%	40.4%	71.1%
C=C1C(=O)O[C@H]2[C@H]1CC/C(C=Nc1c(N)cc(C(F)(F)F)cc1Br)=C\CC[C@@]1(C)O[C@@H]21	19.3%	-8.9% (active)	-8.38% (active)	-16% (active)	-63.4% (active)	27.6%	83.3%	18.6%	34%	-46.3% (active)	-55.1% (active)	-36.4% (active)	76.1%	33.7%	25.7%	6.24% (active)	33.7%	4.73% (active)	-74.4% (active)	-12.3% (active)
COc1cc(C(=O)Nc2cc(OC)c3ccn(C)c3c2)cc2c1C[C@]1(C)CC[C@@H](O)C(C)(C)[C@H]1O2	32.1%	9.98% (active)	31%	30.6%	-32.8% (active)	27.3%	-44.2% (active)	-26.1% (active)	32.5%	-32.7% (active)	20.9%	5.58% (active)	-9.5% (active)	33.3%	16.5%	3.01% (active)	-34.8% (active)	-8.05% (active)	-14.6% (active)	13.4%
Cc1cnc(SCc2ccc(Cl)cc2)[nH]c1=S	100%	92.9%	95.8%	101%	132%	95.3%	95.5%	101%	102%	102%	101%	82.9%	85.2%	98.2%	96.3%	104%	96.9%	99.4%	101%	98.9%
Cc1nc2sc(C(=O)Nc3cccc4ccccc34)c(N)c2cc1C(C)O (stereo not given)	13.6%	8.19% (active)	85.1%	33.1%	21.7%	51.4%	10.8%	0.0649% (active)	64%	15.4%	14.4%	4.82% (active)	29%	34%	25.4%	30.7%	8.93% (active)	36%	26.9%	66.9%
O=C(/C(=C/c1ccc([N+](=O)[O-])cc1)SCc1ccc(F)cc1)c1ccc(Cl)cc1	87.5%	0.694% (active)	91.9%	58.7%	93.4%	75.6%	81.6%	94.6%	87.4%	44.7%	5.41% (active)	8.59% (active)	83.3%	47.4%	0.994% (active)	47.4%	54.2%	37.5%	3.68% (active)	93.1%
COc1ccc(/C=C(/C(=O)N2CCN(Cc3ccccc3)CC2)c2cc(OC)c(OC)c(OC)c2)cc1O	82.3%	23.1%	65.8%	76.9%	62.3%	72.6%	82.8%	55.7%	54.7%	38%	59.7%	95.4%	49.2%	64.8%	66.1%	34.8%	33.3%	45%	60.2%	76.5%
COC(=O)/C=C1\SC(=Nc2cccc(Cl)c2)N(CCc2c[nH]c3ccccc23)C1=O	54.5%	24.3%	45.9%	39.5%	44.8%	49.5%	55.1%	69.9%	37.1%	42.4%	29%	8.6% (active)	84.5%	54.4%	41.1%	31.8%	63.3%	18.3%	5.31% (active)	64.8%
C[C@H]1[C@H](C)CC[C@]2(C(=O)OCCOCCOCC[P+](c3ccccc3)(c3ccccc3)c3ccccc3)CC[C@]3(C)C(=CC[C@@H]4[C@@]5(C)CC[C@H](OC(=O)C(Cl)Cl)C(C)(C)[C@@H]5CC[C@]43C)[C@H]12	26%	0.14% (active)	-78.5% (active)	-0.496% (active)	-29.5% (active)	25.9%	-34.8% (active)	9.4% (active)	-13.6% (active)	8.99% (active)	17.1%	3.81% (active)	19.7%	20.4%	11.3%	5.1% (active)	-97.7% (active)	-23.9% (active)	-21.1% (active)	30%
CNc1cccc2c1C(=O)c1cccc(N)c1C2=O	40.1%	26.2%	87.4%	85.9%	60.9%	56.1%	88.5%	85.7%	80.5%	11.3%	58.6%	71.2%	71.5%	84.2%	29.6%	40.7%	88%	77.3%	79.1%	96.3%
